Assay results reported in PubChem BioAssay AID1159580 (chemical genetic matrix, 2015).
In all, about 5,500 compounds went through this assay and about 2,000 (36%) were called active. Another 18% or so got no clear call; they are omitted. Cut-off read from the data, not from the text of the source: active = normalized growth mostly below about 0.91 (no sharp cut-off); inconclusive = no clear call, values can overlap the other calls; inactive = mostly above about 0.92. This is one part of the list.

Assay: chemical genetic growth profiling, strain panel (AID 1159580);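 note: tested at 20 µM; growth read once vehicle control cultures reached saturation at 30 °C; 1 = growth at the plate median or of vehicle wells; lower values mean less growth of the strain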
Conditions: S. cerevisiae deletion strains, growth OD
[1] = locus YAL021C, strain ccr4, stronger effect = lower value
[2] = locus YAL026C, strain drs2, stronger effect = lower value
[3] = locus YAL030W, strain snc1, stronger effect = lower value
[4] = locus YAL040C, strain CLN3, stronger effect = lower value
[5] = locus YBL061C, strain skt5, stronger effect = lower value
[6] = locus YBR009C, strain hhf1, stronger effect = lower value
[7] = locus YBR023C, strain chs3, stronger effect = lower value
[8] = locus YBR171W, strain sec66, stronger effect = lower value
[9] = locus YBR231C, strain swc5, stronger effect = lower value
[10] = locus YBR279W, strain paf1, stronger effect = lower value
[11] = locus YCL011C, strain gbp2, stronger effect = lower value
[12] = locus YCL016C, strain dcc1, stronger effect = lower value
[13] = locus YCL061C, strain MRC1 (second series), stronger effect = lower value
[14] = locus YCL061C, strain MRC1, stronger effect = lower value
[15] = locus YCL069W, strain vba3, stronger effect = lower value
[16] = locus YCR088W, strain abp1, stronger effect = lower value
[17] = locus YDL005C, strain med2, stronger effect = lower value
[18] = locus YDL040C, strain nat1, stronger effect = lower value
[19] = locus YDR001C, strain nth1, stronger effect = lower value
[20] = locus YDR069C, strain doa4, stronger effect = lower value
[21] = locus YDR137W, strain rgp1, stronger effect = lower value
[22] = locus YDR159W, strain sac3, stronger effect = lower value
[23] = locus YDR297W, strain sur2, stronger effect = lower value
[24] = locus YDR334W, strain swr1, stronger effect = lower value
[25] = locus YDR335W, strain msn5, stronger effect = lower value
[26] = locus YDR363W, strain ESC2, stronger effect = lower value
[27] = locus YDR392W, strain spt3, stronger effect = lower value
[28] = locus YEL003W, strain gim4, stronger effect = lower value
[29] = locus YEL037C, strain rad23, stronger effect = lower value
[30] = locus YEL061C, strain CIN8 (second series), stronger effect = lower value
[31] = locus YER002W, strain NOP16, stronger effect = lower value
[32] = locus YER015W, strain faa2, stronger effect = lower value
[33] = locus YER016W, strain bim1, stronger effect = lower value
[34] = locus YER111C, strain swi4, stronger effect = lower value
[35] = locus YER155C, strain BEM2 (second series), stronger effect = lower value
[36] = locus YFR010W, strain ubp6, stronger effect = lower value
[37] = locus YGL167C, strain pmr1, stronger effect = lower value
[38] = locus YGL173C, strain kem1, stronger effect = lower value
[39] = locus YGL227W, strain vid30, stronger effect = lower value
[40] = locus YGL240W, strain doc1, stronger effect = lower value
[41] = locus YGL253W, strain hxk2, stronger effect = lower value
[42] = locus YHR013C, strain ard1, stronger effect = lower value
[43] = locus YHR027C, strain rpn1, stronger effect = lower value
[44] = locus YHR030C, strain SLT2, stronger effect = lower value
[45] = locus YHR079C, strain IRE1, stronger effect = lower value
[46] = locus YHR142W, strain chs7, stronger effect = lower value
[47] = locus YJL092W, strain hpr5, stronger effect = lower value
[48] = locus YJL095W, strain BCK1 (second series), stronger effect = lower value
[49] = locus YJL095W, strain BCK1, stronger effect = lower value
[50] = locus YJL115W, strain asf1, stronger effect = lower value
[51] = locus YJL129C, strain trk1, stronger effect = lower value
[52] = locus YJL154C, strain vps35, stronger effect = lower value
[53] = locus YJL164C, strain tpk1, stronger effect = lower value
[54] = locus YJL166W, strain qcr8, stronger effect = lower value
[55] = locus YJL187C, strain SWE1, stronger effect = lower value
[56] = locus YJR066W, strain TOR1, stronger effect = lower value
[57] = locus YKL160W, strain elf1, stronger effect = lower value
[58] = locus YKR026C, strain gcn3, stronger effect = lower value
[59] = locus YKR091W, strain srl3, stronger effect = lower value
[60] = locus YLL001W, strain dnm1, stronger effect = lower value
[61] = locus YLL026W, stronger effect = lower value
[62] = locus YLL041C, strain sdh2, stronger effect = lower value
[63] = locus YLR027C, strain aat2, stronger effect = lower value
[64] = locus YLR113W, strain HOG1, stronger effect = lower value
[65] = locus YLR221C, strain rsa3, stronger effect = lower value
[66] = locus YLR258W, strain gsy2, stronger effect = lower value
[67] = locus YLR262C, strain YPT6 (second series), stronger effect = lower value
[68] = locus YLR320W, strain mms22, stronger effect = lower value
[69] = locus YLR342W, strain FKS1, stronger effect = lower value
[70] = locus YLR357W, strain rsc2, stronger effect = lower value
[71] = locus YLR370C, strain arc18, stronger effect = lower value
[72] = locus YLR384C, strain iki3, stronger effect = lower value
[73] = locus YML120C, strain ndi1, stronger effect = lower value
[74] = locus YMR058W, strain fet3, stronger effect = lower value
[75] = locus YMR125W, strain sto1, stronger effect = lower value
[76] = locus YMR129W, stronger effect = lower value
[77] = locus YMR205C, strain PFK2, stronger effect = lower value
[78] = locus YMR231W, strain pep5, stronger effect = lower value
[79] = locus YNL071W, strain lat1, stronger effect = lower value
[80] = locus YNL175C, strain NOP13, stronger effect = lower value
[81] = locus YNL183C, strain NPR1, stronger effect = lower value
[82] = locus YNL197C, strain WHI3, stronger effect = lower value
[83] = locus YNL209W, strain ssb2, stronger effect = lower value
[84] = locus YNL224C, strain SQS1, stronger effect = lower value
[85] = locus YNL248C, strain rpa49, stronger effect = lower value
[86] = locus YNL322C, strain KRE1 (second series), stronger effect = lower value
[87] = locus YNR049C, strain mso1, stronger effect = lower value
[88] = locus YOR001W, strain rrp6, stronger effect = lower value
[89] = locus YOR070C, strain gyp1, stronger effect = lower value
[90] = locus YOR080W, strain dia2, stronger effect = lower value
[91] = locus YOR083W, strain WHI5 (second series), stronger effect = lower value
[92] = locus YOR083W, strain WHI5, stronger effect = lower value
[93] = locus YOR106W, strain vam3, stronger effect = lower value
[94] = locus YOR231W, strain MKK1, stronger effect = lower value
[95] = locus YOR265W, strain rbl2, stronger effect = lower value
[96] = locus YOR270C, strain vph1, stronger effect = lower value
[97] = locus YOR290C, strain snf2, stronger effect = lower value
[98] = locus YPL051W, strain arl3, stronger effect = lower value
[99] = locus YPL078C, strain atp4, stronger effect = lower value
[100] = locus YPL106C, strain sse1, stronger effect = lower value
[101] = locus YPL240C, strain hsp82, stronger effect = lower value
[102] = locus YPL256C, strain CLN2, stronger effect = lower value

Measured: normalized growth

O=[N+]([O-])c1cccc2cn[nH]c12
inactive: [1] 1.01 | [2] 1 | [3] 1 | [4] 0.985 | [5] 0.996 | [6] 1 | [7] 0.991 | [8] 0.981 | [9] 0.982 | [10] 1 | [11] 0.983 | [12] 0.989 | [13] 1 | [14] 0.997 | [15] 0.986 | [16] 0.98 | [17] 0.997 | [18] 1 | [19] 0.99 | [20] 0.982 | [21] 0.996 | [22] 0.991 | locus YDR195W, strain ref2 1.02 | [23] 0.988 | [24] 0.997 | [25] 0.986 | [26] 1.01 | [27] 1.02 | [28] 1 | [29] 1 | [30] 0.979 | [31] 0.987 | [32] 0.994 | [33] 1 | [34] 0.989 | [35] 1.01 | [36] 0.988 | [37] 0.998 | [38] 1.01 | [39] 1.01 | [40] 1.01 | [41] 0.99 | locus YGR229C, strain SMI1, stronger effect = lower value 0.999 | [42] 1.05 | [43] 0.994 | [44] 1.03 | [45] 1.03 | [46] 0.995 | [47] 0.989 | [48] 1 | [49] 1.03 | [50] 0.984 | [51] 1 | [52] 0.981 | [53] 0.988 | [54] 0.992 | [55] 0.999 | [56] 0.947 | locus YJR075W, strain HOC1, stronger effect = lower value 1.01 | [57] 0.958 | [58] 1 | [59] 0.988 | [60] 0.999 | [61] 0.98 | [62] 0.985 | [63] 1 | [64] 1 | [65] 0.995 | [66] 0.983 | [67] 1.01 | [68] 1 | [69] 1.01 | [70] 0.993 | [71] 0.994 | [72] 0.996 | [73] 0.991 | [74] 0.982 | [75] 0.967 | [76] 0.993 | [77] 0.991 | [78] 1 | [79] 1.01 | locus YNL128W, strain TEP1, stronger effect = lower value 0.998 | [80] 0.999 | [81] 0.951 | [82] 0.992 | [83] 0.972 | [84] 1 | [85] 0.965 | [86] 0.993 | [87] 1 | [88] 1 | [89] 0.992 | [90] 1.01 | [91] 1 | [92] 0.965 | [93] 0.981 | [94] 1.01 | [95] 0.996 | [96] 0.992 | [97] 0.986 | [98] 0.972 | [99] 0.995 | [100] 0.957 | [101] 0.992 | [102] 0.997

O=[N+]([O-])c1cccc2c(Br)[nH]nc12
active: [85] 0.871 | [92] 0.881 | [93] 0.863 | [98] 0.899 | [99] 0.874
inactive: [1] 0.955 | [2] 0.993 | [3] 0.984 | [5] 0.982 | [6] 1.01 | [7] 0.992 | [8] 0.972 | [9] 0.997 | [10] 0.992 | [11] 0.976 | [12] 0.996 | [14] 0.983 | [15] 0.972 | [16] 0.986 | [17] 0.977 | [18] 0.99 | [19] 0.984 | [20] 0.965 | [21] 0.942 | locus YDR150W, strain NUM1, stronger effect = lower value 0.961 | [22] 1.07 | locus YDR195W, strain ref2 1.09 | [23] 0.977 | [24] 0.956 | [25] 0.975 | [27] 0.852 | [28] 0.978 | [29] 0.99 | [30] 0.987 | [31] 0.975 | [32] 0.973 | [33] 0.998 | [34] 0.998 | [35] 0.948 | [36] 0.972 | [37] 0.99 | [38] 0.983 | [39] 0.993 | [40] 0.996 | [41] 0.988 | [42] 1.03 | [43] 0.974 | [44] 0.933 | [45] 0.937 | [46] 0.901 | [47] 0.969 | [48] 0.977 | [49] 0.911 | [50] 0.985 | [51] 0.988 | [52] 0.983 | [53] 0.932 | [54] 0.952 | [55] 0.98 | [56] 0.882 | [57] 0.916 | [58] 0.988 | [59] 0.976 | [60] 0.977 | [61] 0.98 | [62] 0.976 | [63] 0.972 | [64] 1.04 | [65] 0.937 | [66] 0.994 | [67] 0.986 | [68] 0.99 | [69] 0.987 | [70] 1.02 | [71] 0.986 | [72] 0.987 | [73] 0.94 | [74] 0.942 | [75] 1.01 | [76] 0.99 | [77] 1.05 | [78] 0.994 | [79] 0.982 | [80] 0.972 | [81] 0.873 | [82] 1.01 | [83] 0.973 | [84] 0.982 | [86] 0.994 | [87] 0.977 | [88] 0.928 | [89] 0.984 | [90] 0.987 | [91] 0.991 | [94] 0.929 | [95] 0.982 | [96] 0.804 | [97] 0.919 | [100] 0.979 | [101] 0.979 | [102] 0.97

NS(=O)(=O)c1cccc2c1c([N+](=O)[O-])cc1nc(O)c(O)nc12
inactive: locus YAL013W, strain DEP1, stronger effect = lower value 1 | [4] 1.08 | [13] 0.998 | [26] 1.01 | [31] 0.999 | locus YGR078C, strain PAC10, stronger effect = lower value 0.995 | locus YMR307W, strain GAS1, stronger effect = lower value 0.997 | [80] 0.989 | [82] 1.01 | [84] 1 | locus YNL322C, strain KRE1, stronger effect = lower value 0.998 | [91] 1.01 | locus YPL055C, strain LGE1, stronger effect = lower value 1
